In PubChem BioAssay (EPA / NIEHS):
Records with an inconclusive call do not appear. Some compounds were tested as several samples or in several runs, with calls that do not always agree. Active and inactive are the calls of the source. The calls were made as follows: active = hit-call score of the fitted dose curve at least 0.9, where 1 is the maximum; inconclusive = response in the unintended direction; inactive = score below 0.9.

What follows are molecules tested against human Caspase 8 (CASP8), CASP8 (gene 841) (UniProt Q14790) (assay: NVS_ENZ_hCASP8: NovaScreen (NVS) Enzymatic Assay for human Caspase 8 (CASP8) (AID 2283146)).
human Caspase 8 (CASP8), CASP8 (gene 841), sequence (Q14790 whole entry, looked up): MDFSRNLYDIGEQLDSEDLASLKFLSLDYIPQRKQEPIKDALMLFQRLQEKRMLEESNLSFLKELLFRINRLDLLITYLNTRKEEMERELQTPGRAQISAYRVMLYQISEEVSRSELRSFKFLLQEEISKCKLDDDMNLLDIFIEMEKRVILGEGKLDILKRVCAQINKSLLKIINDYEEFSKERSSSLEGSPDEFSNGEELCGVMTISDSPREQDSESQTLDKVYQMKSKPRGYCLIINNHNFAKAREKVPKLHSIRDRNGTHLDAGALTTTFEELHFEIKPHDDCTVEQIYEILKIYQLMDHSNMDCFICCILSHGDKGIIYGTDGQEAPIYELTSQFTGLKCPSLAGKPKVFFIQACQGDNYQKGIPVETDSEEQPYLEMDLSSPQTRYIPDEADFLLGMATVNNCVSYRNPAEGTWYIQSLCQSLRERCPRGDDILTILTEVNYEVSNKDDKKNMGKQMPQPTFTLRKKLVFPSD
Outline: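 The primary screen tested compounds in duplicate at a single 25 uM concentration, with actives followed up in concentration series. Activity of recombinant (E. coli) protease was measured by fluorescence 1 h post-dose, as signal loss against DMSO.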
For O=C(O)c1cc(Oc2ccc(C(F)(F)F)cc2Cl)ccc1[N+](=O)[O-], the outcome was “inactive”.
S=C1NCCN1 was tested, and the outcome was “inactive”.
For CN(C)[C@@H]1C(=O)C(C(N)=O)=C(O)[C@@]2(O)C(=O)C3=C(O)c4c(O)cccc4[C@@](C)(O)[C@H]3[C@H](O)[C@@H]12, the AC50 was 15.8 µM (active) and the outcome was “inactive”.
In the case of COc1ccc(C(=CC(=O)N2CCOCC2)c2ccc(Cl)cc2)cc1OC, the outcome is reported as “inactive”.
CC(C)=CC1C(C(=O)OCN2C(=O)C3=C(CCCC3)C2=O)C1(C)C (stereo not given) was tested, and the AC50 was 25 µM (active).

These molecules were tested against human Dual Specificity Protein Phosphatase 3 (DUSP3), DUSP3 (gene 1845) (UniProt P51452) (assay: NVS_ENZ_hDUSP3: NovaScreen (NVS) Enzymatic Assay for human Dual Specificity Protein Phosphatase 3 (DUSP3) (AID 2283152);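 also: phosphatase activity of recombinant human DUSP3 on a fluorogenic substrate without cells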).
human Dual Specificity Protein Phosphatase 3 (DUSP3), DUSP3 (gene 1845), sequence (P51452 whole entry, looked up): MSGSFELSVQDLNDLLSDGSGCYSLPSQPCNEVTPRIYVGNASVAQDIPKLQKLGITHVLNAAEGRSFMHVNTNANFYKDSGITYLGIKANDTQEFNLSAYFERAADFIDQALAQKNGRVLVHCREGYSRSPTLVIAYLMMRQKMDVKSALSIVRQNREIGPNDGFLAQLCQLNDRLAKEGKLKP
Outline: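 Cell-free fluorescence-intensity enzyme activity assay with recombinant protein and substrate; loss of signal fitted relative to DMSO baseline. Primary screen in duplicate at 25 uM, actives then run in concentration series; measured 0 h after dosing.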
With S=C1NCCN1 the outcome was “inactive”.
With CN(C)[C@@H]1C(=O)C(C(N)=O)=C(O)[C@@]2(O)C(=O)C3=C(O)c4c(O)cccc4[C@@](C)(O)[C@H]3[C@H](O)[C@@H]12 the AC50 was 2.62 µM (active).
With CC[C@H](C)[C@H]1O[C@]2(C=C[C@@H]1C)C[C@@H]1C[C@@H](C/C=C(\C)[C@@H](O[C@H]3C[C@H](OC)[C@@H](O[C@H]4C[C@H](OC)[C@@H](NC)[C@H](C)O4)[C@H](C)O3)[C@@H](C)/C=C/C=C3\CO[C@@H]4[C@H](O)C(C)=C[C@@H](C(=O)O1)[C@]34O)O2 the outcome was “inactive”.
With C#CCC1=C(C)C(OC(=O)C2C(C=C(C)C)C2(C)C)CC1=O (stereo not given) the outcome was “inactive”.
